HCMV inh – qHTS Assay for inhibitors of the human cytomegalovirus (HCMV); HFF cells, HCMV-luciferase reporter, 72 h; stronger effect = lower value; AID 1259415, 2018; activity change, negative = inhibition, % at 57.5 µM; 4.5% of 410,000 active; in the data active = activity change below about -60%; inconclusive = no clear call, values can overlap the other calls; inactive = above about -39%; also: % is scaled to controls: 0 for no effect and ±100 for the full control effect
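Steps: HFFs plated, 16 h 37C; compounds added; HCMV-luciferase added to MOI 1 PFU/cell; 72 h 37C; OneGlo reagent, 5 min room temperature; luminescence read, normalized to controls.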
Sm TGR inh – qHTS Assay for the Inhibitors of Schistosoma Mansoni Peroxiredoxins | Schistosoma mansoni thioredoxin glutathione reductase (TGR), Q962Y6 | purified TGR, DTNB reduction, TNB absorbance 405 nm | Potency, µM (doses to about 114 µM), for inactives: top-dose activity change, negative = inhibition, most hits filed as inhibitors | 3% of 360,000 active; also: potency is read from the fitted curve at half-maximal effect; % is scaled to controls: 0 for no effect and ±100 for the full control effect; nearly all actives have a fitted effect of over 60% in size
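TGR 20 nM + NADPH 100 uM (dispensed conc.), cpd preinc 15 min RT; start with NADPH (500 uM addition) then DTNB (15 mM addition). Kinetic TNB absorbance, 405 nm filter. Four-parameter Hill fit across titration.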
Pf growth 48h – Primary qHTS for delayed death inhibitors of the malarial parasite plastid, 48 hour incubation; AID 504832, 2011; 5.9% of 310,000 active; Potency, µM (highest dose often 28.7 µM), for the others: at the top dose activity change, negative = inhibition, hits mostly inhibitors; P. falciparum luciferase growth in erythrocytes, 48 h; also: potency is read from the fitted curve at half-maximal effect; % is scaled to controls: 0 for no effect and ±100 for the full control effect
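Luminescence readout; reporter = integrated firefly luciferase in P. falciparum. RBC culture at 2% hematocrit, 0.1% parasitemia final, 37 C/5% CO2; decreased signal taken as growth inhibition.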
HCV inhibitor – qHTS Assay for Inhibitors of Hepatitis C Virus (HCV) | 3.4% of 340,000 active | Potency, µM (highest dose often 41.8 µM), for the others: at the highest dose activity change, negative = inhibition, actives largely listed as inhibitors | Huh7.5.1 HCVcc-Cre infection, luciferase reporter, 44 h; also: potency is read from the fitted curve at half-maximal effect; % is scaled to controls: 0 for no effect and ±100 for the full control effect
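Cells seeded at 1,000/well and cultured 4 h, then compounds added followed by HCVcc-Cre virus (~0.5 moi). After 44 h further culture, luciferase substrate was added, plates held 15 min at room temperature, and luminescence read for 15 sec.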
Pf growth 96h – Primary qHTS for delayed death inhibitors of the malarial parasite plastid, 96 hour incubation | Potency, µM (top dose mostly 28.7 µM), without a hit: at the top dose activity change, negative = inhibition, hits mostly inhibitors | P. falciparum luciferase reporter growth, 96 h | 6.9% of 320,000 active | AID 504834, 2011; also: potency is read from the fitted curve at half-maximal effect; % is scaled to controls: 0 for no effect and ±100 for the full control effect
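Erythrocytes infected with luciferase-expressing P. falciparum were dispensed at 2% hematocrit and 0.05% parasitemia (final), then incubated with compounds 96 hours at 37 C in 5% CO2. Luminescence after detection reagent addition reported growth.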
SARS PLpro yeast – qHTS of Yeast-based Assay for SARS-CoV PLP. S. cerevisiae expressing SARS-CoV PLpro, growth rescue. Potency, µM (highest dose often 32.9 µM), for inactives: at the highest dose activity, positive = growth rescue, hits mostly activators. 0.19% of 330,000 active. AID 485353, 2010; calls by dose curve; also: potency is read from the fitted curve at half-maximal effect; 0% is about no effect; nearly all actives have a fitted effect of over 55% in size
An asterisk follows results filed as active; ? = inconclusive; . = no result shown; [ ] = another dose, or the depositor's remark. A selection: hits, their analogues and other compounds. The true share with any hit is near 15%. Unless noted, calls follow the shape of the dose curve; as a rule, active = well fitted curve in the direction sought with a large enough effect; inconclusive = small, poorly fitted or top-dose-only effect, or another doubt; inactive = no such curve, though single readings can be large; an effect the other way counts as inactive or inconclusive.

SMILES	HCMV inh	Sm TGR inh	Pf growth 48h	HCV inhibitor	Pf growth 96h	SARS PLpro yeast
O=C(CSc1nnc(-c2cccnc2)o1)Nc1ccccc1F	36.8	-13.9%	96.0%	6.9%	214.3%	1.0%
Cc1ccc(OCCC(=O)Nc2ccc(F)c(Cl)c2)cc1	-26.4	7.9%	6.9%	-6.5%	14.7µM*	27.1%
Fc1ccc(C(CCNCc2ccccn2)c2ccc(Cl)cc2)cc1 (stereo not given)	.	?	8.9%[0.00184 µM]	?	?	-2.6%
O=C(OCC(=O)N1CCc2ccccc21)c1ccc(Cl)nc1	51.9	12.1%	23.9%	-2.3%	47.1%	-6.2%
C=CCNc1ncnc2c1ncn2[C@H]1CN(CCc2ccccc2)C[C@@H](CO)O1	-27.6	.	.	.	.	.
Oc1ccc2ccccc2c1CN1CC=C(c2ccccc2)CC1	14.7	22.4µM*	?	13.3%	?	0.4%
COc1ccc(C(=O)/C=C/Sc2nc3ccccc3o2)cc1	-105.1*	0.316µM*	?	?	-27.1%	-0.5%
COC(=O)CCCC(=O)N1CCC(CCC(=O)NCc2ccc(F)cc2)CC1	5.5	13.9%	-19.2%	9.4%	14.7µM*	-9.2%
COCCn1c(=NC(=O)c2ccc(S(=O)(=O)N3CCc4ccccc4C3)cc2)sc2cc(OC)ccc21	-29.3	4.2%	?	12.6µM*	5.22µM*	2.9%
CCOc1ccc2oc(=O)cc(CN3CCN(c4ccccc4OC)CC3)c2c1	-12.2	-12.7%	.	.	.	.
CCOC(=O)N1CCC(N2C(=O)c3ccc(C(=O)Nc4cccc(OC)c4)cc3C2=O)CC1	27.2	1.5%	12.0%	2.0%	-2.8%	0.6%
COc1ccccc1N1CCN(C(=O)C2c3ccccc3Oc3ccccc32)CC1	?	-8.6%	?	?	?	-15.1%
CCCCn1c(N)c(N(CC(C)C)C(=O)c2cc(-c3ccc(F)cc3)nc3ccccc23)c(=O)[nH]c1=O	-24.6	0.3%	11.7µM*	9.0%	?	2.4%
CCCNc1c(NC(=O)c2cccs2)c(=O)oc2ccccc12	?	1.1%	-6.6%	20.5%	7.5%	0.9%
C=C(C)c1cccc(C(C)(C)NC(=O)N2CCC(C)CC2)c1	?	0.0%	.	0.6%	-8.2%	-3.5%
CC1CCN(S(=O)(=O)c2ccc(C(=O)Nc3nnc(-c4ccncc4)o3)cc2)CC1	-87.7*	12.1%	?	?	?	1.2%
NC(=O)c1cc(NC(=O)c2cc(Br)c(Br)s2)cc(C(N)=O)c1	-8.8	4.5%	-15.2%	15.6%	8.28µM*	1.8%
O=C(C1CCCN(S(=O)(=O)c2ccc(Cl)cc2)C1)N(Cc1cccs1)C1CC1 (stereo not given)	-34.8	-0.3%	13.1µM*	10µM*	1.4%	-1.6%
COc1cc(OC)cc(C(=O)NCCCNC(=O)c2ccccn2)c1	-26.7	6.4%	0.4%	3.6%	11.7µM*	-1.9%
O=C(Cn1c(C(F)(F)F)nc2ccccc21)N=Nc1c(O)[nH]c2ccc(Br)cc12	40.2	.	-23.8%	-19.5%	-3.2%	1.3%
CCOc1cc(C2c3c(-c4cc(C)ccc4O)n[nH]c3C(=O)N2CCCOC(C)C)ccc1O (stereo not given)	-68.4*	8.0%	.	.	.	.
CCOC(=O)c1ccc(OCC2NCCc3cc(OC)c(OC)cc32)cc1 (stereo not given)	12.7	-24.5%	?	-10.8%	54.5%	1.6%
Cc1ccc2nc(N(CCCN(C)C)C(=O)c3ccc(S(=O)(=O)N4CCc5ccccc5C4)cc3)sc2c1	-103.1*	1.5%	?	?	?	3.9%
Cc1cccc2c(SCC(N)=O)nc(-c3ccccc3)nc12	-32.4	-10.2%	10.0%	7.08µM*	167.2%	-4.2%
COc1ccc(OC)c(C2C3=C(COC3=O)Nc3cc4c(cc32)OCO4)c1 (stereo not given)	-84.2*	-21.8%	?	-6.5%	?	21.9%
SMILES	HCMV inh	Sm TGR inh	Pf growth 48h	HCV inhibitor	Pf growth 96h	SARS PLpro yeast
COC(=O)c1sc(-c2ccc(C(C)(C)C)cc2)cc1NC(=O)CSCC(=O)O	37.8	-9.7%	29.0%	12.2%	-5.2%	-1.6%
Cc1ccc(-c2cc(C(=O)N3CCC(C)CC3)c3ccccc3n2)cc1	-71.5*	4.1%	-4.9%	?	?	-3.9%
O=C(O)C1C2C=CC3(CN(c4cccc(C(F)(F)F)c4)C(=O)C13)O2 (stereo not given)	75.3	2.2%	1.1%	7.3%	10.4µM*	0.7%
Cc1cc(-c2ccc(C)c(S(=O)(=O)NC(c3cccs3)C(C)C)c2)on1 (stereo not given)	-25.9	-1.0%	.	.	.	.
CN(C)c1ccc([C@@H]2[C@@H]([N+](=O)[O-])[C@H]3C=Cc4ccccc4N3[C@H]2C(=O)c2ccc(Cl)cc2)cc1	-66.9*	44.7µM*	?	?	?	3.9%
O=C(Nc1ccc(N2CCN(C(=O)c3ccc(Cl)cc3)CC2)cc1)c1ccc2c(c1)OCCO2	-92.0*	0.0%	.	7.08µM*	?	5.2%
N=c1n(Cc2ccccc2)c2ccccc2n1CC(O)COc1ccc(Cl)cc1Cl (stereo not given)	-101.4*	8.3%[57.1 µM]	?	11.2µM*	0.0%	-0.4%
COc1ccc(N2CCN(C3CCCN(S(=O)(=O)c4ccc(C)cc4C)C3)CC2)cc1 (stereo not given)	-73.1*	19.7%	?	8.91µM*	?	2.8%
CC(=O)c1ccc(N2CCN(C(=O)CCCc3nc4ccccc4s3)CC2)cc1	-31.7	-8.7%	?	?	?	16.3%
O=C(O)CCCCN1C(=O)C=CC1=O	16.3	.	.	.	.	.
CCOC(=O)C1=C(C)N2C(=C(C#N)[C@@H]1c1ccc(C(=O)OC)cc1)SC[C@@]2(O)C(C)(C)C	14.6	-0.1%	13.1µM*	?	.	-15.0%
COc1cc(/C=C\C(=O)NCc2ccc3c(c2)cc(C)n3C)cc(OC)c1OC	12.0	4.9%	11.7µM*	5.0%[8.37 µM]	7.38µM*	0.6%
CN(C)CCCN(C(=O)c1ccc(S(=O)(=O)N2CCc3ccccc32)cc1)c1nc2ccc(Cl)cc2s1	-18.4	-10.7%	10.4µM*	.	5.22µM*	-3.9%
CCOc1cc(N2CCOCC2)c(OCC)cc1NC(=O)CCS(=O)(=O)c1ccc(Cl)cc1	3.5	-14.8%	?	?	7.38µM*	2.1%
CCN(CC)C(=S)NC(=O)c1ccc(OC)c(Br)c1	-24.4	-12.1%	?	32.8%	-15.4%	4.9%
COc1ccccc1NC(=O)NC1(C(=O)N2CCN(C)CC2)CCCCC1	22.2	8.5%	15.9%	7.5%	2.8%	-0.3%

Screening results deposited in PubChem by National Center for Advancing Translational Sciences (NCATS).
